Experimental data reported in PubChem BioAssay (Tox21).
Records with an inconclusive call do not appear. Active and inactive are the calls of the source. Unless noted, calls come from the whole dose curve; as a rule, active = well fitted curve in the direction sought with a large enough effect in the repeat runs; inconclusive = weak or mixed curves; inactive = no such curve, though single readings can be large; an effect the other way counts as inactive or inconclusive.

Columns and labels:
[1] = A CellTox Green Cytotoxicity Assay to monitor cytotoxicity in HepG2 cells - 8 hour (AID 1224890); note: nearly all actives have a fitted effect of over 45% in size
Procedure, shortened: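 Cells and non-lytic dye reagent are dispensed together (600 HepG2 cells/well) and incubated 5 h before DMSO compound transfer. Kinetic fluorescence is then recorded in the same wells during 40 h at 37 C.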

[2] = qHTS assay to identify small molecule antagonists of the estrogen receptor alpha (ER-alpha) signaling pathway using the BG1 cell line in the presence of 0.1 nM 17-beta-estradiol - cell viability counter screen (AID 1259241); note: nearly all actives have a fitted effect of over 40% in size
Procedure, shortened: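 Viability in VM7Luc4E2 cells after 22 hr compound exposure under 0.1 nM 17beta-estradiol stimulation, by CellTiter-Fluor.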

[3] = qHTS assay to identify small molecule antagonists of the androgen receptor (AR) signaling pathway using the MDA cell line in the presence of 0.5 nM R1881 - cell viability counter screen (AID 1259242); note: nearly all actives have a fitted effect of over 45% in size
Procedure, shortened: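 Steps: plate MDA-kb2 cells, rest 5 hr at 37C without CO2; pin in compounds in DMSO; add R1881 to 0.5 nM final; incubate 16 hr; add CellTiter-Fluor, 30 min; read fluorescence.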

[4] = biological target: Androgen receptor (Homo sapiens) (UniProt P10275); assay: qHTS assay to identify small molecule antagonists of the androgen receptor (AR) signaling pathway using the MDA cell line in the presence of 0.5 nM R1881 (AID 1259243); note: nearly all actives have a fitted effect of over 50% in size
Procedure, shortened: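 Stably transfected MDA-kb2 cells express luciferase from an MMTV promoter bearing both AR and GR response elements. Compounds plus 0.5 nM R1881 (final) were incubated 16 hr at 37C without CO2, then luminescence measured.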

[5] = qHTS assay to identify small molecule phospholipidosis (PLD) inducers (AID 1259344; active = well fitted curve in the direction sought with a large enough effect; an effect the other way counts as inactive or inconclusive)
Procedure, shortened: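 Phospholipid accumulation was scored by imaging: fixed, Hoechst-counterstained HepG2 cells stained with LipidTOX Red after 24 h compound exposure at 37 C. Read-outs were pit count and pit intensity per well or per cell, with amiodarone and DMSO controls.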

[6] = qHTS assay to identify small molecule HDAC inhibitors (AID 1259364);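 note: wild-type HCT-116 cells with endogenous class I/II HDAC activity; top concentration of the series differs between compounds; nearly all actives have a fitted effect of over 45% in size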
Procedure, shortened: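 Cells (HCT-116, wild type) are seeded at 1,500 per well, incubated overnight, treated with compound in DMSO for 2 hr, then developed with HDAC-Glo I/II reagent for 30 min at room temperature.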

[7] = qHTS assay to identify small molecule HDAC inhibitors - cell viability counter screen (AID 1259365); note: series mostly up to about 92 µM; nearly all actives have a fitted effect of over 50% in size
Procedure, shortened: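 Cytotoxicity was gauged in wild-type HCT-116 cells after a brief 2hr treatment with DMSO-dissolved compounds at 37C and 5% CO2, using CellTiter-Glo luminescence developed for 30min at room temperature.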

[8] = qHTS assay to identify small molecule agonists of the sonic hedgehog signaling (Shh) pathway - cell viability counter screen (AID 1259366); note: nearly all actives have a fitted effect of over 50% in size
Procedure, shortened: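 Stable Gli1-Luc NIH/3T3 clone, 2,000 cells/well. Compound exposure 24hr at 37C. Read-out: CellTiter-Fluor fluorescence.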

[9] = qHTS assay to identify small molecule antagonists of the sonic hedgehog signaling (Shh) pathway - cell viability counter screen (AID 1259367); note: nearly all actives have a fitted effect of over 55% in size
Procedure, shortened: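 Viability was read by CellTiter-Fluor fluorescence in the same wells, reagent added 23 hr into compound treatment and incubated 1 hr at 37C. The 3T3 Gli1-Luc reporter cells (2,000/well) received conditioned medium after compound and ran 24 hr.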

[10] = qHTS assay to identify small molecule agonists of the sonic hedgehog signaling (Shh) pathway (AID 1259368; calls by dose curve;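 note: NIH/3T3-derived 3T3Gli1-Luc cells carrying a stable Gli1-driven firefly luciferase reporter; series mostly up to about 92 µM; nearly all actives have a fitted effect of over 15% in size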)
Procedure, shortened: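 Cells of a mouse NIH/3T3 clone stably expressing luciferase under the Gli1 transcriptional response element are exposed to test chemicals for 24 hr at 37 C. Pathway activation is detected as a rise in luminescence.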

[11] = qHTS assay to identify small molecule antagonists of the sonic hedgehog signaling (Shh) pathway (AID 1259369; calls by dose curve; note: nearly all actives have a fitted effect of over 45% in size)
Procedure, shortened: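 Cells are plated and held 4hr at 37 C, compounds (DMSO) are pinned in, conditioned medium is added to stimulate the pathway, and after 24hr luciferase reagent is added for 30min before luminescence is read.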

[12] = biological target: Estrogen receptor beta (Homo sapiens) (UniProt Q92731); assay: qHTS assay to identify small molecule agonists of the estrogen receptor beta (ER-beta) signaling pathway (AID 1259377; active = well fitted activation curve with a large enough effect in the signal ratio in the repeat runs, not every such curve was filed as active; the % refers to the signal ratio)
Procedure, shortened: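 Measured by fluorescence intensity from a B/G FRET beta-lactamase substrate (2 h, room temperature) in ER-beta-UAS-bla HEK293T cells treated with DMSO-dissolved compounds for 16 hr at 37C and 5% CO2.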

[13] = biological target: Estrogen receptor beta (Homo sapiens) (UniProt Q92731); assay: qHTS assay to identify small molecule antagonists of the estrogen receptor beta (ER-beta) signaling pathway (AID 1259378; active = well fitted inhibition curve with a large enough effect in the signal ratio in the repeat runs, not every such curve was filed as active; the % refers to the signal ratio)
Procedure, shortened: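 Antagonist mode: compounds added to beta-lactamase reporter HEK293T ER-beta-UAS cells stimulated with E2 (1nM final), 16 hr at 37C. LiveBLAzer B/G FRET substrate, 2 hours room temperature, fluorescence read-out.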

[14] = qHTS assay to identify small molecule agonists of the androgen receptor (AR) signaling pathway in the presence of an antagonist - cell viability counter screen (AID 1259379);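 note: MDA-kb2 human breast cancer cells carrying an MMTV luciferase reporter; series mostly up to about 92 µM; nearly all actives have a fitted effect of over 25% in size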
Procedure, shortened: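 Cytotoxicity is assessed by CellTiter-Fluor in MDA-kb2 cells carrying an MMTV-driven luciferase reporter. Cells receive 3.0uM nilutamide plus compounds at 15 concentrations and incubate 16 hr at 37C without CO2 before fluorescence reading.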

[15] = qHTS assay to identify small molecule agonists of the estrogen receptor beta (ER-beta) signaling pathway - cell viability counter screen (AID 1259380); note: nearly all actives have a fitted effect of over 30% in size
Procedure, shortened: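 Cytotoxicity is measured in parallel with the reporter screen: after 16 hr compound exposure at 37C and a 2 hr LiveBLAzer step, CellTiter-Glo is added to the same ER-beta-UAS-bla HEK293T wells and luminescence read after 30 min.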

[16] = biological target: Androgen receptor (Homo sapiens) (UniProt P10275); assay: qHTS assay to identify small molecule agonists of the androgen receptor (AR) signaling pathway in the presence of an antagonist (AID 1259381; calls by dose curve; note: nearly all actives have a fitted effect of over 15% in size)
Procedure, shortened: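 Agonist-mode confirmation screen: human MDA-kb2 cells stably expressing luciferase under an MMTV promoter bearing AR and GR response elements, co-treated with 3.0uM nilutamide (final). Luminescence measured after 16hr compound incubation.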

[17] = qHTS assay to identify small molecule antagonists of the estrogen receptor beta (ER-beta) signaling pathway - cell viability counter screen (AID 1259382);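 note: HEK293T cells carrying ER-beta-UAS-bla reporter stimulated with estradiol; series mostly up to about 92 µM; nearly all actives have a fitted effect of over 55% in size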
Procedure, shortened: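 Cytotoxicity counter screen multiplexed with the beta-lactamase antagonist assay: GripTite HEK293T ER-beta-bla cells were treated 16 hr with test chemicals in the presence of 1nM 17-beta-estradiol, and viability was measured by CellTiter-Glo.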

[18] = biological target: Estrogen receptor (Homo sapiens) (UniProt P03372); assay: qHTS assay to identify small molecule agonists of the estrogen receptor alpha (ER-alpha) signaling pathway in the presence of an antagonist (AID 1259383; calls by dose curve; note: top concentration of the series differs between compounds; nearly all actives have a fitted effect of over 15% in size)
Procedure, shortened: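 Agonist-mode confirmation in the presence of the ER antagonist ICI-182,780 at 10.0nM final. Breast-derived VM7Luc4E2 reporter cells were exposed to compounds for 22hr, and ERE-driven luciferase was quantified by luminescence.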

[19] = biological target: Estrogen receptor (Homo sapiens) (UniProt P03372); assay: qHTS assay to identify small molecule antagonists of the estrogen receptor alpha (ER-alpha) signaling pathway using the BG1 cell line in the presence of 0.1 nM 17-beta-estradiol (AID 1259244); note: nearly all actives have a fitted effect of over 50% in size
Procedure, shortened: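 Antagonist mode: compounds in DMSO are pinned onto VM7Luc4E2 reporter cells, 0.1 nM final 17beta-estradiol is added, and after 22 h at 37C luciferase luminescence is measured with ONE-Glo.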

[20] = qHTS assay to identify small molecule agonists or antagonists of the thyroid stimulating hormone receptor (TSHR) signaling pathway - wild type cell line counter screen (AID 1259384; calls by dose curve)
Procedure, shortened: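 Counter screen in untransfected Hek293: compounds (15-point titration, triplicate) plus phosphodiesterase inhibitor Ro20-1724 added after 18 h plating; 30 min RT. Intracellular cAMP via competitive d2/cryptate immunoassay, 1 h incubation.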

Measured: Potency

Estrogen receptor beta (Homo sapiens), sequence (Q92731 whole entry, looked up): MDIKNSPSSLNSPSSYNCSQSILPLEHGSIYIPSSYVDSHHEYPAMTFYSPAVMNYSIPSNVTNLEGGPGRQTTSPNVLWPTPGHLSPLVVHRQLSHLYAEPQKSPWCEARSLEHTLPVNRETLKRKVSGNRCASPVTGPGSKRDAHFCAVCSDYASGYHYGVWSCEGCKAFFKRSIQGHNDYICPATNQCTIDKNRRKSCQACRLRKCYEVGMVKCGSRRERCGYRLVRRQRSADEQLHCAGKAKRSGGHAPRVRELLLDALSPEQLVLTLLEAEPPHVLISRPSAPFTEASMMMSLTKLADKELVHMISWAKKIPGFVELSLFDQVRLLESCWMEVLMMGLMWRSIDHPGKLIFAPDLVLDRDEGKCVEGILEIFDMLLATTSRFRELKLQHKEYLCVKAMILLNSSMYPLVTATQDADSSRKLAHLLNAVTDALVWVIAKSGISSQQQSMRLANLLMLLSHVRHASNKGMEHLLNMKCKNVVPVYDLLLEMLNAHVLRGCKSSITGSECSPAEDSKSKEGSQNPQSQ
Androgen receptor (Homo sapiens), sequence (P10275 whole entry, looked up): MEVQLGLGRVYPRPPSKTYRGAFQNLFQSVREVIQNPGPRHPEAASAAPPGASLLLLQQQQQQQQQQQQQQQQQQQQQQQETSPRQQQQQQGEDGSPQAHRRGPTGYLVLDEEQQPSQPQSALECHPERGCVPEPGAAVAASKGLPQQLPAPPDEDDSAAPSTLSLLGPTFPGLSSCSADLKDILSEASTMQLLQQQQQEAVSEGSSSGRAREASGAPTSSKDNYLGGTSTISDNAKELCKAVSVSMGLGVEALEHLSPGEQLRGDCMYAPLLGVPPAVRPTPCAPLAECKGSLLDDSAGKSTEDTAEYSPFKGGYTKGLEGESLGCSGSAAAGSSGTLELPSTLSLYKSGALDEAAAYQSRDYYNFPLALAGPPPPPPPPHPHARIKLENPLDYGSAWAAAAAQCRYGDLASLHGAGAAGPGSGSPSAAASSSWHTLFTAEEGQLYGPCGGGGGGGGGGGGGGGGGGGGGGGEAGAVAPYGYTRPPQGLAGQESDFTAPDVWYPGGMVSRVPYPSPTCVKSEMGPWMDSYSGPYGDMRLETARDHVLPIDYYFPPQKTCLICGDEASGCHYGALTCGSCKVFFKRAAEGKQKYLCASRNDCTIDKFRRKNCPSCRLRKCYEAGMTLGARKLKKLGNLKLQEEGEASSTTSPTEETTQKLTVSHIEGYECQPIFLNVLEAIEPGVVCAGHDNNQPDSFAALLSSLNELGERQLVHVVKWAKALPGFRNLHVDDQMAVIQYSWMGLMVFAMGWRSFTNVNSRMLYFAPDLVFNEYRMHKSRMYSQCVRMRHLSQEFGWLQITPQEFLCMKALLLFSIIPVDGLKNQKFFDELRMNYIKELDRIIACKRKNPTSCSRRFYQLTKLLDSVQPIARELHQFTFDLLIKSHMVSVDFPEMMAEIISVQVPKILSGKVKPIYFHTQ
Estrogen receptor (Homo sapiens), sequence (P03372 whole entry, looked up): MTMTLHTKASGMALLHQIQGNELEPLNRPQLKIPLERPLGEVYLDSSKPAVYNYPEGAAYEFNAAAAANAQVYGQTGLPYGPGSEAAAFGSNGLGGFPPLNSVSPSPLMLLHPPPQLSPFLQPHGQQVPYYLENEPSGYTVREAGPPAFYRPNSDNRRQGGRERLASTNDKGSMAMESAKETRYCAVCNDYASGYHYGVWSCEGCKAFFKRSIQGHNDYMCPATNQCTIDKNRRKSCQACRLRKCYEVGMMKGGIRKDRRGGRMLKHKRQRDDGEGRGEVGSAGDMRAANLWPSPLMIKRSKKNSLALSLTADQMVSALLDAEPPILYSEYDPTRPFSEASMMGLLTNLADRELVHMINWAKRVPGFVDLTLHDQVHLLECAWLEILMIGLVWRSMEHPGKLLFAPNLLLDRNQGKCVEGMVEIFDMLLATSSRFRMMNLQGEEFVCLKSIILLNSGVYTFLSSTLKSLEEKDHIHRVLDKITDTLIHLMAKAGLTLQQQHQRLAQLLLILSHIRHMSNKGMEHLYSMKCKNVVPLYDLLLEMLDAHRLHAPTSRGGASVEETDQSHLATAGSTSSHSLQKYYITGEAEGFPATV

Nc1ccc(S(=O)(=O)Nc2ccc(Cl)nn2)cc1
not listed: [19] | [20]
inactive: all other assays above

O=C(NCCc1c[nH]c2ccccc12)c1cccnc1
not listed: [6] | [9] | [14] | [15] | [17]
inactive: all other assays above

Cc1ccc2ccc(Cl)cc2n1
not listed: [5] | [12] | [13]
inactive: all other assays above

CC(CC=O)CCCC(C)(C)O (stereo unspecified)
not listed: [9] | [12] | [13]
inactive: all other assays above

CC(S)C(=O)NCC(=O)O (stereo unspecified)
not listed: [18] | [19]
inactive: all other assays above

COc1ccc2nc(SCc3ncc(C)c(OC)c3C)[nH]c2c1
not listed: [5] | [12] | [13] | [15]
inactive: all other assays above

OCCN(CCO)c1cccc(Cl)c1
not listed: [5] | [18] | [19]
inactive: all other assays above

N#Cc1ccc(C(=O)O)cc1
not listed: [5] | [15] | [18] | [19] | [20]
inactive: all other assays above

O=C(CCN1CCN(CCO)CC1)N1c2ccccc2Sc2ccc(C(F)(F)F)cc21
not listed: [9] | [12] | [13] | [19]
inactive: all other assays above

CCCCCCCCCC(C)=O
not listed: [5] | [14] | [15]
inactive: all other assays above

CC(C)=O
not listed: [8] | [15]
inactive: all other assays above

CC(C)(C)NC(N)=O
not listed: [5]
inactive: all other assays above

COCCc1ccc(OCC2CO2)cc1 (stereo unspecified)
not listed: [5]
inactive: all other assays above

CC(C(=O)O)c1ccc2c(c1)CC(=O)c1ccccc1S2 (stereo unspecified)
not listed: [8] | [9] | [12] | [13]
inactive: all other assays above

O=C(O)c1cc(Br)c(O)c(Br)c1
not listed: [5] | [17] | [18] | [19]
inactive: all other assays above

NS(=O)(=O)c1cc2c(cc1Cl)CN(C1CCCCC1)C2=O
not listed: [5] | [18] | [19]
inactive: all other assays above
